Screening results from PubChem.
NTR1 agonist: NTR1 (human) agonism. P30989. NTR1-U2OS beta-arrestin-GFP spot imaging, agonist mode. activation, % at 20 µM. hit rate 0.17% among 330,000. AID 493036;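 active = activation at or above 40% of the spot to cytoplasm intensity ratio, with at least 20 cells analyzed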;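 also: 0% = DMSO without peptide and 100% = 100 nM NTR1 peptide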
VLA-4 inh: inhibition in a human VLA-4 binding assay | VLA-4 expressing cells, ligand binding flow cytometry | AID 2557 | P13612 | hit rate 0.2% among 330,000 | inhibition, % (about 7 µM as worked out from the volumes in the protocol); in the data active = inhibition above about 50%
GRK2 inh: inhibitors of human GRK2 displacing RNA aptamer; P25098; bead flow cytometry, FAM-aptamer displacement from GRK2; inhibition of aptamer binding, % at 10 µM; hit rate 0.59% among 330,000;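 active = inhibition of aptamer binding above 40%, roughly 3 SD of noise, on plates passing a quality check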;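 also: median bead fluorescence of bound FAM aptamer so fluorescent compounds give negative values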
B2AR ag: human beta-2 adrenergic receptor agonism by FAP; P07550; Am2.2-beta2AR cells, FAP receptor internalization, flow cytometry; response, % (test concentration not listed); hit rate 0.43% among 340,000; AID 504454;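 active = response above a set limit, near 3 SD of response in nonfluorescent compounds, cut at about 42% in these data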
A1 inh: inhibitors of the anti-apoptotic protein A1, read as caspase activation | AID 2462 | MEF A1-2A-BIM cells, Caspase-Glo 3/7 luminescence, 3 h; percent of clofoctol response, vehicle zero | caspase activation, % (test concentration not listed) | hit rate 0.066% among 330,000;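 active = over half of replicate activation scores above 10%, or exactly half above 10 with the replicate mean above 10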
GRK2 CP1: confirmation of human GRK2 inhibitors displacing RNA aptamer. shares compounds with GRK2 inh. bead-bound GRK2, FAM-aptamer displacement, flow cytometry. aptamer displacement, % at 10 µM. hit rate 4% among 2,000;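 active = aptamer displacement above 40%, near three times the noise of non-fluorescent compounds, on plates passing quality checks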;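 also: negative values mostly reflect intrinsic compound fluorescence rather than true enhancement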
FAM quench CP1: counter-screen for GRK2 aptamer inhibitors: fluorescent aptamer quenchers. Carboxyfluorescein RNA aptamer on beads, flow cytometry quenching; stronger effect = lower value. fluorescence response (% of DMSO), % at 10 µM. AID 504580. shares compounds with GRK2 inh. 2,000 tested, under 10 active;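 active = compounds that quench the bead-bound fluorescent RNA probe, cutting fluorescence to under half of the solvent control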;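 also: counterscreen run without GRK2 so only probe quenching by compound is measured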
GRK2 confirm 2: human GRK2 inhibition confirmation, cherry pick 2; shares compounds with GRK2 inh; bead-bound GRK2, FAM-aptamer displacement, flow cytometry; inhibition of aptamer binding, % at 10 µM; 360 tested, under 10 active; AID 504782;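 active = inhibition of aptamer binding above 40%, about triple the noise seen with nonglowing compounds, on plates passing quality control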;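 also: negative values mostly come from compounds that fluoresce themselves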
FAM quench CP2: aptamer fluorescence quenching in GRK2 counter-screen; shares compounds with GRK2 inh; carboxyfluorescein RNA aptamer beads, flow cytometry quenching; stronger effect = lower value; fluorescence response vs DMSO, % at 10 µM; 360 tested, under 10 active;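 active = response vs DMSO under 50%, meaning signal dropped by over half, treated as fluorescence quencher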;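 also: labelled aptamer on streptavidin beads without GRK2 as a quench counter-screen; 100% = bead fluorescence of DMSO wells and lower means quenching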
* marks the source's active call; other numbers are inactive results; ? = inconclusive; / = no result given. An excerpt weighted towards active compounds, which were near 1.3% of everything screened.

SMILES	NTR1 agonist	VLA-4 inh	GRK2 inh	B2AR ag	A1 inh	GRK2 CP1	FAM quench CP1	others
Cc1ccc(N2CC(C(=O)Nc3cccc(C(=O)NC4CC4)c3)CC2=O)cc1 (stereo unspecified)	-1	6	6	5	0	6	98
COc1ccc(NC(=O)Nc2ccccc2OC)cc1	-1	12	2	-8	0	/	/
Cc1ccc(C)c(NC(=S)NC(=O)c2cncc(Br)c2)c1	3	7	79*	0	0	-2	96
COc1ccc(C(=O)N(CN2CCCC2=O)c2ccc(C)cc2)cc1	3	13	0	1	?	/	/
c1ccc(Cn2ncc3ccccc32)cc1	-1	25	26	-10	0	2	98
Cc1ccc(S(=O)(=O)N2CCN(C(=O)c3cc4c(s3)CCCC4)CC2)c(C)c1	8	17	49*	0	0	0	99
CCOC(=O)CCN(Cc1ccccc1)S(=O)(=O)c1csc(C(N)=O)c1	1	5	0	15	0	/	/
CNC[C@@H](Cc1ccccc1)NC[C@@H](CC1CCCCC1)NCCCc1ccccc1	8	/	/	26	1	/	/
Cc1nn(-c2ccc(Cl)cc2)c(=O)c2ccccc12	-1	-17	96*	0	0	2	97
COc1ccc(NC(=O)N(Cc2ccc3c(c2)OCO3)C2CC(=O)N(c3ccc(OC)cc3)C2=O)cc1 (stereo unspecified)	-1	-6	99*	10	/	1	101
O=C(NCCc1nnc2ccc(NCCCN3CCOCC3)nn12)c1ccccc1F	0	7	0	1	1	/	/
Cc1ccc2cc(CCNC(=O)C(=O)c3c[nH]c4ccccc34)c(=O)[nH]c2c1	-1	8	71*	-12	0	17	98
CCOc1cc(/C=C2\SC(=NC)N(C)C2=O)c(Br)cc1OC(C)=O	3	-7	74*	6	0	0	92
O=c1c2ccccc2oc2cc(Br)ccc12	/	/	/	-6	/	/	/
CCOC(=O)[C@H]1[C@H]2COc3ccc(Br)cc3[C@H]2N2C(=O)CNC(=O)[C@@]12C	3	12	0	-1	-1	/	/
COc1cccc(NS(=O)(=O)c2c(C)n(C)c(=O)n(C)c2=O)c1	0	-5	84*	4	-1	17	97
O=C(CSc1nc(-c2ccccc2)cc(C(F)(F)F)n1)N1CCOCC1	-2	1	1	-12	0	/	/
CN(C)S(=O)(=O)c1ccc(C(=O)OCc2nnc(-c3ccccc3)o2)cc1	2	0	1	1	0	/	/
COc1ccc(NC(=O)c2cccc(OC(=S)N3CCOCC3)c2)cc1	3	0	11	6	-2	/	/
Cc1cccc(C(=O)NNC(=O)c2ccccc2C)c1	-2	15	1	-11	0	/	/
O=C(COC(=O)c1ccc(OC(F)(F)F)cc1)Nc1ncccn1	0	-1	41*	0	0	3	94
O=C(COc1ccc(C(=O)O)cc1)Nc1cccc(C(F)(F)F)c1	1	-6	0	-3	1	/	/
Cc1cc(NC(=O)c2ccccc2C)n(-c2cccc(F)c2)n1	0	8	100*	-2	1	1	103
Cc1ccc(S(=O)(=O)N(C)CC(=O)O/N=C(\N)c2ccccn2)cc1	-2	12	100*	8	0	1	102
COc1ccc(/C=C2\SC(=S)N(N3C(=O)CCC3=O)C2=O)cc1O	0	8	1	-4	1	12	60
